Assay results reported in PubChem BioAssay (NCI).
Compounds without any hit were thinned out: in the full panel of roughly 79,000, 15% have a hit. Values without a mark were called inactive. The source made the active and inactive calls. Cut-off read from the data, not from the text of the source: active = growth inhibition above about 70%; inactive = the rest.

Experiments:
[1] = NCI Yeast Anticancer Drug Screen. Data for the rad50 strain (AID 155);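 note: 0% = growth of vehicle-only cultures of the same strain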; conditions: S. cerevisiae rad50 strain growth inhibition, hits give high values
Summary of the method: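 Yeast carrying a defined DNA repair defect were exposed to test compounds, and growth was compared with vehicle-treated controls to give percent inhibition.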

[2] = NCI Yeast Anticancer Drug Screen. Data for the mec2-1 strain (AID 157); conditions: S. cerevisiae mec2-1 strain, hits give high values
Summary of the method: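 Using mec2-1 yeast: add compound, measure growth, express inhibition versus vehicle-treated cultures.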

[3] = NCI Yeast Anticancer Drug Screen. Data for the sgs1 mgt1 strain (AID 161);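 note: 0% = growth of cultures given vehicle only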; conditions: S. cerevisiae sgs1 mgt1 strain, hits give high values
Summary of the method: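 Compounds are added to genetically altered yeast, and growth is compared with cultures given vehicle alone to give percent inhibition.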

[4] = NCI Yeast Anticancer Drug Screen. Data for the cln2 rad14 strain (AID 165);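 note: 0% = growth equal to vehicle treated cultures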; conditions: S. cerevisiae cln2 rad14 strain, hits give high values
Summary of the method: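 Yeast strain cln2 rad14, bearing defects in cell cycle control and DNA repair, serves as the test system; values reflect growth inhibition compared with vehicle.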

[5] = NCI Yeast Anticancer Drug Screen. Data for the bub3 strain (AID 167); conditions: S. cerevisiae bub3 mutant strain, hits give high values
Summary of the method: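 Compounds were applied to a genetically altered yeast strain carrying a cell-cycle control defect. Growth inhibition was scored against vehicle-treated controls.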

[6] = NCI Yeast Anticancer Drug Screen. Data for the mlh1 rad18 strain (AID 175); conditions: S. cerevisiae mlh1 rad18 strain growth inhibition, hits give high values
Summary of the method: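 Steps: expose repair-defective yeast to compound; measure growth; express inhibition against vehicle-treated controls.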

[7] = at 5.0 µM (retest, dose inferred, filed as 0.5)
[8] = at 50.0 µM (retest, dose inferred, filed as 5.0)

SMILES	growth inhibition [1, 7]	growth inhibition [1, 8]	growth inhibition ([1]; at 50.0 µM)	growth inhibition [2, 7]	growth inhibition [2, 8]	growth inhibition ([2]; at 50.0 µM)	growth inhibition [3, 7]	growth inhibition [3, 8]	growth inhibition ([3]; at 50.0 µM)	growth inhibition [4, 7]	growth inhibition [4, 8]	growth inhibition ([4]; at 50.0 µM)	growth inhibition [5, 7]	growth inhibition [5, 8]	growth inhibition ([5]; at 50.0 µM)	growth inhibition [6, 7]	growth inhibition [6, 8]	growth inhibition ([6]; at 50.0 µM)
COc1cc(C2SC(N)=Nc3c2c(C)nn3C(=O)c2ccccc2O)cc(OC)c1OC (configuration not stated)	-1%	80% (active)	52.5%	-10%	71% (active)	39.9%	-5%	75% (active)	79.8% (active)	3%	25%	56.4%	-1%	70% (active)	79.1% (active)	6%	86% (active)	50.2%
CCCCCCCCCCCCCCCC[N+](C)(CCO)Cc1cnc[nH]1 (configuration not stated)	97% (active)	98% (active)	90.2% (active)	97% (active)	99% (active)	87.4% (active)	98% (active)	99% (active)	90.8% (active)	98% (active)	99% (active)	86.8% (active)	99% (active)	99% (active)	88% (active)	94% (active)	98% (active)	88.6% (active)
CC/C(=C(\CC)c1ccc(O)c(CN(C)C)c1)c1ccc(OC)cc1	9%	87% (active)	98.5% (active)	9%	84% (active)	86.3% (active)	12%	99% (active)	99.6% (active)	0%	98% (active)	97.8% (active)	-28%	95% (active)	94.8% (active)	3%	98% (active)	98.6% (active)
N#C/C(=C\c1c(Cl)cccc1Cl)c1nc2ccccc2[nH]1	38%	97% (active)	87.7% (active)	22%	99% (active)	90.2% (active)	33%	99% (active)	90.6% (active)	23%	98% (active)	88.9% (active)	35%	98% (active)	91.5% (active)	42%	98% (active)	88.8% (active)
CCN(C(=O)O)c1ccc(/C=C/c2ccnc3ccccc23)cc1	4%	94% (active)	2.4%	-16%	96% (active)	-17.9%	5%	96% (active)	40.1%	-26%	91% (active)	-0.1%	-17%	95% (active)	23%	-7%	91% (active)	29.4%
O=C(CNC(=O)c1ccccc1)Oc1c(Cl)c(Cl)c(Cl)c(Cl)c1Cl	12%	61%	75% (active)	42%	82% (active)	74.8% (active)	38%	89% (active)	90.8% (active)	7%	42%	65.9%	1%	45%	34%	50%	90% (active)	77.5% (active)
O=C(Nc1c(Cl)cccc1Cl)Oc1cccc2cccnc12	58%	97% (active)	88.5% (active)	35%	98% (active)	90.6% (active)	60%	99% (active)	90.6% (active)	20%	98% (active)	88% (active)	42%	96% (active)	89.4% (active)	57%	97% (active)	88.3% (active)
CCN(CC)CCNc1c(C)ccc2cccnc12	0%	7%	33.5%	-4%	-4%	35.9%	-2%	-2%	29.4%	-1%	-14%	-29.2%	-1%	2%	53.8%	0%	8%	51.5%
O=C1c2c(O)ccc(O)c2C(=O)c2c(O)ccc(O)c21	-23%	22%	21.4%	1%	-12%	18.2%	-12%	10%	12.3%	-10%	-2%	41%	-14%	8%	16.5%	8%	-2%	4.25%
COC(=O)c1cc(OC)c(OC)c(OC)c1	4%	72% (active)	4.25%	1%	18%	-0.5%	2%	29%	-13.1%	2%	60%	-23.3%	2%	70% (active)	36.9%	-1%	48%	0.25%
COC(=O)c1cc2c(c(C(=O)OC)c1O)C(=O)C=CC2=O	2%	78% (active)	84.5% (active)	8%	95% (active)	84% (active)	5%	80% (active)	80% (active)	10%	95% (active)	56.3%	-2%	90% (active)	69.8%	-28%	95% (active)	70.6% (active)
O=C(N=c1sc2ccccc2s1)N=c1sc2ccccc2s1	1%	10%	45.9%	35%	-14%	-2.6%	14%	-20%	47.6%	-32%	6%	84% (active)	-11%	7%	29.6%	-20%	10%	50%
C1CSCCCSCCCSCCCSCCCSC1	17%	24%	31.2%	8%	17%	21.4%	7%	20%	27.5%	9%	22%	47.4%	22%	28%	25.1%	15%	36%	-10.8%
CCCN=Cc1cnc(C#N)c(N)n1	4%	4%	19%	4%	0%	-3.9%	-1%	4%	4.6%	1%	1%	71.5% (active)	-2%	-1%	17.3%	11%	2%	32.5%
N=C(N)c1ccc(Nc2ccc(-c3cc4ccc(C(=N)N)cc4[nH]3)cc2)cc1	99% (active)	98% (active)	98.5% (active)	99% (active)	99% (active)	98.8% (active)	99% (active)	99% (active)	98.8% (active)	99% (active)	98% (active)	98.3% (active)	99% (active)	98% (active)	99% (active)	99% (active)	98% (active)	98.5% (active)
C/C(=N\NC(=S)N1CCN(c2ccccn2)CC1)c1ccccn1	46%	99% (active)	87.7% (active)	35%	100% (active)	90.2% (active)	35%	99% (active)	89.8% (active)	21%	98% (active)	83.2% (active)	63%	100% (active)	90.1% (active)	58%	99% (active)	88.3% (active)
CN1CCN(CCOC(=O)N2c3ccccc3Sc3ccccc32)CC1	1%	1%	9.45%	2%	-2%	-13.2%	-1%	2%	45.5%	0%	1%	-13.9%	-2%	-4%	15.6%	-4%	-3%	4.4%
COc1cc2c(ccc3cc4cccc[n+]4cc32)c(Br)c1OC	0%	44%	76.8% (active)	-6%	73% (active)	42.5%	-7%	39%	73.2% (active)	-8%	13%	20.4%	-5%	46%	10.4%	4%	75% (active)	67.8%
O=C(C(=O)c1ccncc1)c1ccccc1	-148%	-127%	7.6%	-52%	-55%	23.1%	-58%	-63%	-5.6%	-59%	-59%	34%	-64%	-83%	-12.2%	-117%	-114%	-14.6%
